Screening data from PubChem.
mIDH1 inhibitor: blocks human mutant IDH1 R132H enzyme; 0.093% of 390,000 active; Potency, µM (top dose mostly 76.6 µM), inactives show at the top dose activity change, negative = inhibition, most hits filed as inhibitors; IDH1-R132H enzyme, NADPH consumption, diaphorase/resazurin fluorescence; AID 602179; O75874; further: potency means the concentration at half of the fitted maximal effect; on the % scale 0 is the no-effect control and ±100 the full control effect; nearly all actives have a fitted effect of over 65% in size
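IDH1-R132H (0.5 ug/mL) preincubated 30 min with compound, then NADPH (0.016 mM) and alpha-KG (2 mM) added; 80 min at RT, pH 7.5. Remaining NADPH coupled via diaphorase/resazurin to fluorescence (540/590 nm); concentration-response curves normalized to no-enzyme control.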
Mito fusion yeast: blocks mitochondrial division or promotes mitochondrial fusion | S. cerevisiae fusion-defective mutant growth rescue, CellTiterGlo 48 h | Potency, µM (titrated, usually from 46.1 µM), without a hit: top-dose growth rescue (activation), actives largely listed as activators | 0.23% of 320,000 active | AID 485298; further: potency means the concentration at half of the fitted maximal effect; % of control where 0% means no effect; nearly all actives have a fitted effect of over 45% in size
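Luminescent cell viability in 1536-well qHTS format served as the measure of rescued growth in ts fusion-mutant S. cerevisiae cultured on non-fermentable YPEG for 48 hours at 37C.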
ASM inhibitor: human S-ASM enzyme inhibition. P17405. placental ASM, HMU-PC fluorogenic substrate, 60 min. Potency, µM (titrated, usually from 57.5 µM), inactives show at the highest dose activity change, negative = inhibition, actives largely listed as inhibitors. 0.006% of 340,000 active; further: potency means the concentration at half of the fitted maximal effect
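HMU-PC0 cleavage (9 uM final) by human placental ASM, 60 min at 37 °C following 10 min compound exposure at RT; stopped at pH 10, fluorescence Ex 386/Em 447 nm.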
LDHA inh: LDHA (human) enzyme inhibition; P00338; purified LDHA, NADH/diaphorase-resazurin fluorescence; hits give low values; activity change, % (values are at about 110 or 230 µM); 0.15% of 480,000 active; AID 1347041; in the data active means activity change below about -30%; inconclusive means mostly about -25% to -30%;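 further: plate controls were DMSO wells for no effect and wells without enzyme for full effect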
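Enzyme activity of human lactate dehydrogenase 5 (2 nM; 0.06 mM NADH, 0.2 mM pyruvate, 5 min, RT) is measured via a resazurin/diaphorase fluorescence readout of residual NADH.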
RGS4 inhibitor: inhibitors of human regulator of G protein signaling 4 | P49798 | Transcreener GDP fluorescence polarization, RGS4-accelerated GTP hydrolysis | Potency, µM (titrated, usually from 114 µM), for the others: at the highest dose activity change, negative = inhibition, hits mostly inhibitors | 0.039% of 390,000 active | AID 504845; further: potency means the concentration at half of the fitted maximal effect; on the % scale 0 is the no-effect control and ±100 the full control effect; nearly all actives have a fitted effect of over 75% in size
Target sequence (P49798 whole entry, looked up): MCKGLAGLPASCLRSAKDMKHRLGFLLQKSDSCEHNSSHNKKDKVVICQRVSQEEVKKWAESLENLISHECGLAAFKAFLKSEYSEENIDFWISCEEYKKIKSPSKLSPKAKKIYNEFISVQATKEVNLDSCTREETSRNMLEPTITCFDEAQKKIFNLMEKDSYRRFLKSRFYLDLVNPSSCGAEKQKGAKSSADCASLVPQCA
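MLSMR compounds (23 nl, pin-transferred) preincubated 10 min at room temperature with a 500nM (2x) first reagent, then RGS4 at 900nM (2x) plus Transcreener GDP mix added; fluorescence polarization (620/688 nm) read before and after 90 min at 30 °C.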
ClpP mod: qHTS Assay for Activators of ClpP | purified B. subtilis ClpP, FRET peptide cleavage, 20 min | ATP-dependent Clp protease proteolytic subunit (Bacillus subtilis (strain 168)), P80244 | AID 651965, 2013 | 1.9% of 340,000 active | Potency, µM (series often up to 57.5 µM), for the others: at the top dose activity change, negative = active; active means well fitted falling curve with a large enough effect; inconclusive means small, poorly fitted or top-dose-only effect; inactive means no such curve, though single readings can be large or run the other way; further: potency means the concentration at half of the fitted maximal effect; the source files actives as falling curves though it sought activators and does not explain the sign; nearly all actives have a fitted effect of over 65% in size
Target sequence (P80244 whole entry, looked up): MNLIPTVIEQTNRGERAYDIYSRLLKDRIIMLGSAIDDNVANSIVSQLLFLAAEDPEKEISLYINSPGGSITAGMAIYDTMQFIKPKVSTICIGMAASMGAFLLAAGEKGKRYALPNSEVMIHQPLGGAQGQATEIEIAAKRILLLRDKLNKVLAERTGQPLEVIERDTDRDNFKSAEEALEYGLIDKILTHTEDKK
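ClpP 10 microg/mL final, pH 8 Tris/KCl buffer with BSA, glycerol, Tween-20; compound pinned in; FRET-FV substrate; RT 20 min; Ex320/Em430; ΔFRET vs ADEP 5.8 microM, DMSO, no enzyme.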
Active calls of the source: *; i = inactive; ? = inconclusive; nt = no result shown; [ ] = remark or other dose. Only a selection was taken, and hits are over-represented in it overall. Unless noted, the call rests on the fitted dose curve; in most records, active means well fitted curve in the direction sought with a large enough effect; inconclusive means small, poorly fitted or top-dose-only effect, or another doubt; inactive means no such curve, though single readings can be large; an effect the other way counts as inactive or inconclusive.

SMILES	mIDH1 inhibitor	Mito fusion yeast	ASM inhibitor	LDHA inh	RGS4 inhibitor	ClpP mod
O=C(NCc1ccccc1)Nc1cccn(Cc2ccccc2)c1=O	3%	-2%	0%	-3	32%	25µM*
CNc1nnc(SCc2ncc(-c3ccccc3)o2)s1	nt	nt	nt	-2	nt	nt
CCN=C1S/C(=C\c2ccc(O)c(OCC)c2)C(=O)N1CC	6%	?	-7%	5	-25%	-1%
COc1cc(C)ccc1OCCOc1ccc(Br)cc1	nt	nt	nt	9	nt	nt
COc1ccc(CCNC(=O)c2ccc(Cn3c(=O)c4ccccc4n(Cc4cccc(F)c4)c3=O)cc2)cc1OC	-2%	nt	nt	-4	-38%	35µM*
O=S1(=O)CCN2C=C(Br)C=C(Br)C2=N1	3%	-7%	59%	-5	-17%	25µM*
COc1ccc(NC(=O)c2nc3ccccc3nc2N2CCOCC2)cc1Cl	nt	nt	nt	-12	nt	nt
Cc1nc2ccc(C(=O)OC(C)C(=O)NC3CCCC3)cc2nc1C (stereo not given)	nt	nt	nt	14	nt	nt
CCc1cc(=O)oc2cc3occ(-c4ccc(OC)c(F)c4)c3cc12	2%	16µM*	25%	-2	?	?
CCc1cc(C(=O)N/N=C/c2ccc(O)cc2)c2ccccc2n1	0%	-1%	-1%	-1	1%	nt
CCOC(=O)c1cnn(-c2nc(-c3ccccc3)cs2)c1C(F)(F)F	0%	-6%	-1%	1	-18%	32µM*
N=c1c(C(=O)NCc2ccco2)cc2c(=O)n3ccccc3nc2n1CCc1ccccc1	2%	-2%	385%	-3	9%	28µM*
CC(C)C(NS(=O)(=O)c1ccccc1)C(=O)OCc1cc([N+](=O)[O-])cc2c1OCOC2 (stereo not given)	0%	11%	-1%	-2	-4%	32µM*
COc1cc(/C=C/C(=O)c2c(O)cc(C)oc2=O)cc(OC)c1O	7%	2%	-8%	25	11%[11.4 µM]	28µM*
CCOC(=O)Cc1cc(-c2ccc(O)cc2)nc2ccc3ccccc3c12	5%	2%	10%	-8	-1%	32µM*
COc1cc(C)c2ccccc2n1	nt	nt	nt	nt	nt	-16%
Cc1ccccc1OC(=O)c1cc(-c2ccc3c(c2)OCCO3)on1	-6%	nt	nt	-2	15%	32µM*
CC(=O)c1ccc(NC(=O)CCc2c(C)nc3ncnn3c2C)cc1	-8%	-2%	2%	-4	14%	28µM*
CCOc1cc(/C=N/NC(=O)c2nn(C)cc2Br)ccc1OCc1ccccc1Cl	3%	4µM*	-17%	-1	-16%	?
COc1ccc(N(Cc2cc3cc(OC)ccc3[nH]c2=O)C(=O)C2CCCO2)cc1 (stereo not given)	1%	1%	34%	7	-13%	18µM*
N=c1c(C(=O)NCc2ccc(F)cc2)cc2c(=O)n3ccccc3nc2n1CC1CCCO1 (stereo not given)	-6%	3%	i	5	17%	-8%
CCCC(=O)NC(=S)Nc1ccccc1F	6%	-9%	0%	-2	6%	1%
CC(C)OCCCN1C(=O)c2[nH]nc(-c3ccccc3O)c2C1c1ccc(OCc2ccccc2)cc1 (stereo not given)	-5%	nt	nt	-5	5%	-11%
COc1ccc(OCC(=O)NCc2nc(-c3ccc(OC)cc3)no2)cc1	nt	nt	nt	-1	nt	nt
Cc1cc(=O)oc2cc(OCC(=O)OCC(=O)Nc3ccccc3F)ccc12	8%	-1%	327%	-2	-27%	nt
COc1ccc(CNC(=O)c2ccc3ccccc3c2)cc1	nt	nt	nt	-1	nt	nt
CC(C)c1nnc(NC(=O)c2cc(=O)c3cc(Cl)cc(Cl)c3o2)s1	nt	nt	nt	-35*	nt	nt
NS(=O)(=O)c1ccc(N/N=C/c2cn(-c3ccccc3)nc2-c2cccs2)c([N+](=O)[O-])c1	1%	4%	-1%	-10	10%	nt
O=C(CSc1nc2cc(Cl)ccc2s1)Nc1ccc(C(F)(F)F)cc1	nt	nt	nt	0	nt	nt
O=C(c1ccco1)N1CCN(c2nc3ccccc3n3nnnc23)CC1	3%	4%	-1%	-4	?	-18%
